Experiment [1] deals with Lysosomal acid glucosylceramidase (Homo sapiens) (UniProt P04062). The experiment is described as follows: Glucocerebrosidase-p2 (AID 348; in the data active means potency below about 10 µM; further: potency means the concentration at half of the fitted maximal effect). The conditions noted are these: purified GBA, blue fluorogenic substrate, 40 min. The method in brief:
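Compounds titrated from 0.6 nM upwards against 0.2 nM enzyme in pH 5.9 citric acid/KH2PO4, taurocholate, tween-20; blue fluorogenic substrate 80 uM, 40 min room temperature, stopped and read Ex 365/Em 440 for AC50.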

Experiment [2] is described as follows: AP1 Signaling Pathway (AID 357; active means well fitted curve in either direction with a large enough effect, not every such curve was filed as active; further: on the % scale 0 is the no-effect control and ±100 the full control effect). The conditions noted are these: ME-180 AP-1-bla reporter, EGF-induced, beta-lactamase ratio, 5 h; at 7.69 µM (top of the series) unless noted. The method in brief: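 AP-1-bla ME-180 cells with beta-lactamase reporter under AP-1 response element, stimulated with EC50 EGF; compounds titrated, 5 hours at 37 degrees Celsius. CCF4 read at 460/530 nm ratio; positive and negative modulators judged by AC50.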

The target of experiment [3] is Cytochrome P450 1A2 (Homo sapiens) (UniProt P05177). The experiment is described as follows: p450-cyp1a2 (AID 410; calls by dose curve; further: potency means the concentration at half of the fitted maximal effect;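 on activity change, negative = inhibition: -100% = full effect of reference inhibitor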). The method in brief:
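Luminescent readout of luciferin formed from Luciferin-ME by human CYP1A2; data normalized against complete inhibition by 57 uM furafylline. Enzyme 20nM, substrate 100uM at Km, 100mM KPO4 buffer, 60 min reaction at room temperature.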

A short description of experiment [4]: NFAT Signaling Pathway (AID 444; active means well fitted curve in either direction with a large enough effect, not every such curve was filed as active;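 further: carbachol stimulus at about its EC50 of 1 µM final; on the % scale 0 is the no-effect control and ±100 the full control effect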). The conditions noted are these: Jurkat NFAT-bla M1, carbachol, beta-lactamase ratio, 5 h; at 7.69 µM (top of the series) unless noted. The method in brief:
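Read-out: CCF4 FRET ratio (460 nm/530 nm) after 1 h RT dye loading, used for %activity and AC50 from titration series. Cells: Jurkat NFAT-β-lactamase/M1 line, treated with compound plus 1 uM carbachol for 5 h, 37 °C.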

Experiment [5] in a line: Stat Signaling Pathway (AID 446; active means well fitted curve in either direction with a large enough effect, not every such curve was filed as active;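 further: ME-180 cervical cancer cells given 40 pM IL-6 alongside compound; SIE-controlled beta-lactamase reporter measured as 460/530 nm FRET emission ratio; on the % scale 0 is the no-effect control and ±100 the full control effect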). The settings on record: ME-180 SIE beta-lactamase reporter, IL-6 stimulated, 5 h; at 7.69 µM (top of the series) unless noted. Put shortly: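 ME-180 cells carrying a SIE-driven beta-lactamase reporter are stimulated with 40 pM IL-6 for 5 h at 37C in the presence of compound. The 460/530 nm FRET substrate ratio is read after 2.5 h at RT. Data are normalised to 300 pM IL-6 and to 125 nM JAK inhibitor controls.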

Experiment [6] addresses Glucocorticoid receptor (Homo sapiens) (UniProt P04150). The experiment is described as follows: GR-GFP Redistribution (AID 450;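 active means compounds whose dose series gives a full or clear partial fitted curve of increased nuclear translocation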; further: potency means the concentration at half of the fitted maximal effect). The settings on record: U2OS GR-GFP nuclear translocation, laser cytometry, 2 h.
Experiment [7] shares this target. As to the kind of experiment: GR-EFC Redistribution (AID 451; calls by dose curve; further: potency means the concentration at half of the fitted maximal effect). The conditions noted are these: CHO-K1 GR-EFC translocation, beta-gal luminescence, 2 h. The method in brief:
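Translocation of GR-ED fusion to nuclear EA restores b-gal, read by luminescence after 1 h room-temperature detection. Engineered CHO-K1 biosensor cells, 1,000/well, exposed 2 h at 37 C to titrations up to 46 uM final.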

Experiment [8] has as its target Mitogen-activated protein kinase 10 (Mus musculus) (UniProt Q61831). The experiment is described as follows: JNK3 AlphaScreen Assay (AID 530; active means well fitted curve in either direction with a large enough effect, not every such curve was filed as active;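 further: kinase came from lysate of stimulated human HepG2 cells; signal reports phosphorylation of biotinylated GST-cJun 1-79 at Ser73 with 10 µM ATP; on the % scale 0 is the no-effect control and ±100 the full control effect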). The method in brief: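 Compound titrations were preincubated 15 minutes at room temperature with substrate, antibody and pre-activated JNK3-containing HepG2 lysate. Reactions were started with 10 uM ATP and stopped with EDTA-containing bead buffer for AlphaScreen detection.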
(Alpha assays give light when donor and acceptor beads are brought close together.)

Experiment [9] addresses 3',5'-cyclic-AMP phosphodiesterase 4B (Homo sapiens) (UniProt Q07343). The experiment is described as follows: qHTS Assay for Inhibitors of PDE-IV (AID 607; active means well fitted activation curve with a large enough effect in the main read-out, with a control signal flat, not every such curve was filed as active; further: % of control where 0% means no effect). Put shortly:
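HEK293 ACTOne cells with CNG channel (1000/well), endogenous PDE4; membrane potential dye, compounds up to 22.9 uM final. Fluorescence Ex 535/Em 590; RO 20-1724 (100 uM final) as reference.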
(In general: In qHTS, concentration-response curves come from the screen itself.)

Experiment [10] can be described thus: qHTS Assay for Lipid Storage Modulators (AID 1519; calls by dose curve). The conditions noted are these: Drosophila S3 cells, BODIPY lipid droplet/cell ratio, laser cytometry, cells loaded with oleic acid; for activity change, negative = inhibition: at 57.5 µM (top of the series). The method in brief:
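Cells seeded at 5,000 per well were treated with compounds over a concentration series and loaded with oleic acid (400 uM, as added). Lipid droplet fluorescence (488 nm excitation, 500-530 nm channel) was read by laser-scanning cytometry and normalized to 20 uM Triacsin C.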

In experiment [11] the target is Dual specificity protein kinase CLK4 (Homo sapiens) (UniProt Q9HAZ1). The experiment is described as follows: qHTS Assay for Inhibitors of CDC-like Kinase 4 (Kinase-Glo Assay) (AID 1770). Further: on the % scale 0 is the no-effect control and ±100 the full control effect; nearly all actives have a fitted effect of over 65% in size. Put shortly:
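Luminescent ATP-depletion read-out (Kinase-Glo) after 4.5 h room-temperature reaction of Clk4 (25 nM final) with RS peptide (100 uM) and ATP (1 uM), pH 7.5 Tris buffer with MgCl2 and DTT.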

The target is the same in experiment [12]. The experiment is described as follows: qHTS Assay for Inhibitors of CDC-like Kinase 4 (ADP-Glo Assay) (AID 1771). Further: on the % scale 0 is the no-effect control and ±100 the full control effect; nearly all actives have a fitted effect of over 70% in size. Put shortly:
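Luminescence from ADP-Glo reports ADP produced by 25 nM Clk4 acting on 100 uM RS repeat peptide with 1 uM ATP over 1 hr at room temperature; residual ATP is depleted before ADP is converted to ATP for detection.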

The target is the same in experiment [13]. As to the kind of experiment: qHTS Assay for Inhibitors of CDC-like Kinase 4 (ADP-FP Assay) (AID 1795).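 Further: recombinant human CLK4 phosphorylating RS repeat peptide at 1 µM ATP; on the % scale 0 is the no-effect control and ±100 the full control effect; nearly all actives have a fitted effect of over 60% in size.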 The method in brief:
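Kinase activity was measured as ADP production using Transcreener orange tracer (4 nM) and ADP antibody (1 ug/mL) fluorescence polarization, with ADP calculated from a calibration curve. The 1 h reaction contained 6.25 nM Clk4, 1 uM ATP and 100 uM RS peptide at pH 7.5 with Mg2+.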

For experiment [14], the target named is Ubiquitin carboxyl-terminal hydrolase 1 (Homo sapiens) (UniProt O94782). As to the kind of experiment: Inhibitors of USP1/UAF1: Pilot qHTS (AID 504865).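 Further: rhodamine fluorescence freed from ubiquitin-rhodamine substrate followed over time; top concentration of the series differs between compounds; on the % scale 0 is the no-effect control and ±100 the full control effect; nearly all actives have a fitted effect of over 35% in size.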 Put shortly: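 Deubiquitinase activity followed as kinetic rhodamine fluorescence release from 150 nM Ub-Rho. 1 nM USP1/UAF1 with compound, after 15 min room-temperature preincubation, in HEPES pH 7.8 buffer containing TCEP, EDTA, BSA and Tween-20.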

Experiment [15] can be described thus: Primary qHTS for small molecule stabilizers of the endoplasmic reticulum resident proteome: Secreted ER Calcium Modulated Protein (SERCaMP) assay (AID 1508630). Further: on the % scale 0 is the no-effect control and ±100 the full control effect. Put shortly: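 GLuc-SERCaMP-expressing SH-SY5Y cells, pretreated 16 h with compound, are challenged with thapsigargin to empty ER calcium stores; after 4 h, coelenterazine is added directly to the medium and luminescence is imaged.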

The target in experiment [16] is Cytochrome P450 3A4 (Homo sapiens) (UniProt P08684). The experiment is described as follows: qHTS Assay for Inhibitors and Substrates of Cytochrome P450 3A4 (AID 884). Further: on the % scale 0 is the no-effect control and ±100 the full control effect; nearly all actives have a fitted effect of over 50% in size. The method in brief:
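20 nM human CYP3A4 with 25 uM Luciferin-PPXE (at KM) in 200 mM KPO4, preincubated 10 min with compound; NADPH regeneration started a 60 min RT reaction. Luciferin detected by luminescence, normalized to 57 uM ketoconazole as full inhibition.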

In experiment [17] the target is Rap guanine nucleotide exchange factor 3 (Homo sapiens) (UniProt O95398). As to the kind of experiment: Confirmatory qHTS for agonist of cAMP-regulated guanine nucleotide exchange factor 3 (EPAC1) (AID 1645881).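 Further: EPAC1 catalysed release of BODIPY-GDP from Rap1B seen as fluorescence loss; 100% = effect of cAMP agonist control; nearly all actives have a fitted effect of over 75% in size.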
The target in experiment [18] is Rap guanine nucleotide exchange factor 4 (Homo sapiens) (UniProt Q8WZA2). As to the kind of experiment: Confirmatory qHTS for agonist of cAMP-regulated guanine nucleotide exchange factor 4 (EPAC2) (AID 1645884).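 Further: nucleotide exchange releases bodipy-GDP from Rap1 and this lowers its fluorescence; on the % scale 0 is the no-effect control and ±100 the full control effect; nearly all actives have a fitted effect of over 65% in size.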
For experiment [19] the target is unchanged. The experiment is described as follows: Confirmatory qHTS for antagonist of cAMP-regulated guanine nucleotide exchange factor 4 (EPAC2) (AID 1645885). Further: potency means the concentration at half of the fitted maximal effect; nearly all actives have a fitted effect of over 25% in size.
Experiment [20] has as its target Cytochrome P450 3A4 (Homo sapiens) (UniProt P08684). The experiment is described as follows: qHTS Assay for Activators of Cytochrome P450 3A4 (AID 885). Further: nearly all actives have a fitted effect of over 65% in size. Put shortly:
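Human CYP3A4 (20 nM) with Luciferin-PPXE at 25 uM (its KM) in 200 mM KPO4; 10 min compound preincubation, then NADPH regeneration and 60 min reaction at RT. Luciferin read by luminescence; normalized to 57 uM ketoconazole full inhibition.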

[21] abbreviates: measured here: cell count channel max response.
The mark [22] stands for this setting: measured here: lipid channel max response.

Results filed as inconclusive are left out. Activity calls are given as the source filed them. Unless noted, the call rests on the fitted dose curve; in most records, active means well fitted curve in the direction sought with a large enough effect; inconclusive means small, poorly fitted or top-dose-only effect, or another doubt; inactive means no such curve, though single readings can be large; an effect the other way counts as inactive or inconclusive.

Sequence of Ubiquitin carboxyl-terminal hydrolase 1 (Homo sapiens) (O94782 whole entry, looked up): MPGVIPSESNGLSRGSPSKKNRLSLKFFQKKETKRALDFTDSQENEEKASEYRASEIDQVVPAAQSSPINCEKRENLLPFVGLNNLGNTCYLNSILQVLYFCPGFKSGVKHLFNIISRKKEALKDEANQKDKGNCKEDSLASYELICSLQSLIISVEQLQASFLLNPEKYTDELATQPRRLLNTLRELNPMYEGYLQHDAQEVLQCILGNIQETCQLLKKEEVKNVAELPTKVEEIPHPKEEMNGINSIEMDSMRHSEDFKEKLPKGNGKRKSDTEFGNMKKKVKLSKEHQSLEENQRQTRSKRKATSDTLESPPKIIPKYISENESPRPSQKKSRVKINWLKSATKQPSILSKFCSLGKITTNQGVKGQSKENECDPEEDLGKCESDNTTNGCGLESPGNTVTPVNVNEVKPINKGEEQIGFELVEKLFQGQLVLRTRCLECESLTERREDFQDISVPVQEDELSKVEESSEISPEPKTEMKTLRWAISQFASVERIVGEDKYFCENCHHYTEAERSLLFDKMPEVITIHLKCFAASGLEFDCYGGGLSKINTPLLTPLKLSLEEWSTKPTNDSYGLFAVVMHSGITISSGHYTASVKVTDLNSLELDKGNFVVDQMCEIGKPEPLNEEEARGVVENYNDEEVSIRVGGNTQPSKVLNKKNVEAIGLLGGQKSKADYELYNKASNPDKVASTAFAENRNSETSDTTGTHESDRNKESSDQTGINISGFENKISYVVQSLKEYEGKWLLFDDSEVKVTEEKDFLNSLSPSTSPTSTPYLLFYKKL
Sequence of Glucocorticoid receptor (Homo sapiens) (P04150 whole entry, looked up): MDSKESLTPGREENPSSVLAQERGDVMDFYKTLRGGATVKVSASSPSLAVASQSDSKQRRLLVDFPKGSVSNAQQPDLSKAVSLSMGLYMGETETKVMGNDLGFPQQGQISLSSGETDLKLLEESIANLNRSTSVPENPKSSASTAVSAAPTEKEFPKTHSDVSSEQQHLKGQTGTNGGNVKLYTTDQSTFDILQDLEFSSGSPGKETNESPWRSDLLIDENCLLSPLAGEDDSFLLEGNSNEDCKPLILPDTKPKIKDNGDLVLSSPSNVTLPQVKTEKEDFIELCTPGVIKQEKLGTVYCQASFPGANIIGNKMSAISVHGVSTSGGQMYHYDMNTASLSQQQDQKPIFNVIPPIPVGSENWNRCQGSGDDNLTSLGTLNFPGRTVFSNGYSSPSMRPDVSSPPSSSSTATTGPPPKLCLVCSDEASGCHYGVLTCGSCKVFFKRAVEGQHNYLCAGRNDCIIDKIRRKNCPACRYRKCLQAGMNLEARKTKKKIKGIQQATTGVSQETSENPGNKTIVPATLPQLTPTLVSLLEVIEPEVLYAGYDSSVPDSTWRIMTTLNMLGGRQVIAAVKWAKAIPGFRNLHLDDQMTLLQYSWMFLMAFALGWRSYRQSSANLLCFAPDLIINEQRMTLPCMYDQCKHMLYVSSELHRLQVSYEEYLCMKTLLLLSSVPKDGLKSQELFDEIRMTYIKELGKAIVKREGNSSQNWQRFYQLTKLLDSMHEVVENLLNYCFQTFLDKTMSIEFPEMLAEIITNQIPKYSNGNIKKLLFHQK
Sequence of Dual specificity protein kinase CLK4 (Homo sapiens) (Q9HAZ1 whole entry, looked up): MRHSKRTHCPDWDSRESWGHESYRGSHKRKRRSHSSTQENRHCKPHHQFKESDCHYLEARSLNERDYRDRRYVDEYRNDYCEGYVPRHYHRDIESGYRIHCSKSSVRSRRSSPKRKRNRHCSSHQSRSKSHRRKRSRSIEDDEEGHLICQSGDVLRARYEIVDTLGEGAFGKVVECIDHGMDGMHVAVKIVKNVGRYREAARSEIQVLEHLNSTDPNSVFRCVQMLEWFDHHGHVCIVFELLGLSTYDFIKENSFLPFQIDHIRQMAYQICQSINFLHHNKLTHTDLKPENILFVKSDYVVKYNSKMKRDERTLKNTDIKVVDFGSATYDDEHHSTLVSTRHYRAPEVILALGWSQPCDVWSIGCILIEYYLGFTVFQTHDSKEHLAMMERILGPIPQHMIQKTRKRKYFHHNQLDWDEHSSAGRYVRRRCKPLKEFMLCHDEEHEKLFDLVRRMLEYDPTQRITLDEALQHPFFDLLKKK
Sequence of 3',5'-cyclic-AMP phosphodiesterase 4B (Homo sapiens) (Q07343 whole entry, looked up): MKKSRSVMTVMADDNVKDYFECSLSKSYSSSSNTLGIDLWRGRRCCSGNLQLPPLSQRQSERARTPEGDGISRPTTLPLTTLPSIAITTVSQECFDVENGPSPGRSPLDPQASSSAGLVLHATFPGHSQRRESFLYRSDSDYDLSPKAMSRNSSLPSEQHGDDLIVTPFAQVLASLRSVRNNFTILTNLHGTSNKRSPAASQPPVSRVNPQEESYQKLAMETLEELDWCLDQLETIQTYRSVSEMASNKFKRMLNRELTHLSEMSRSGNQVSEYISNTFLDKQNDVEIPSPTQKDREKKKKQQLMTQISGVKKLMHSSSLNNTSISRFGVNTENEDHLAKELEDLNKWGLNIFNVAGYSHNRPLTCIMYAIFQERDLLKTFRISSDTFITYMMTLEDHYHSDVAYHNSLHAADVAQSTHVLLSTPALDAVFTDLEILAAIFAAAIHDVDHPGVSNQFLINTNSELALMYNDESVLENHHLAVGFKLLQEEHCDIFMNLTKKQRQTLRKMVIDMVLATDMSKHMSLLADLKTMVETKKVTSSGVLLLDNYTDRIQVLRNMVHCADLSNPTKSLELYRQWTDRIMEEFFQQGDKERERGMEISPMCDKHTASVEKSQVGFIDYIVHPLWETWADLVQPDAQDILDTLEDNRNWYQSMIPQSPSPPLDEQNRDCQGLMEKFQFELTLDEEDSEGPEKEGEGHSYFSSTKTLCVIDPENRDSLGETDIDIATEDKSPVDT
Sequence of Cytochrome P450 1A2 (Homo sapiens) (P05177 whole entry, looked up): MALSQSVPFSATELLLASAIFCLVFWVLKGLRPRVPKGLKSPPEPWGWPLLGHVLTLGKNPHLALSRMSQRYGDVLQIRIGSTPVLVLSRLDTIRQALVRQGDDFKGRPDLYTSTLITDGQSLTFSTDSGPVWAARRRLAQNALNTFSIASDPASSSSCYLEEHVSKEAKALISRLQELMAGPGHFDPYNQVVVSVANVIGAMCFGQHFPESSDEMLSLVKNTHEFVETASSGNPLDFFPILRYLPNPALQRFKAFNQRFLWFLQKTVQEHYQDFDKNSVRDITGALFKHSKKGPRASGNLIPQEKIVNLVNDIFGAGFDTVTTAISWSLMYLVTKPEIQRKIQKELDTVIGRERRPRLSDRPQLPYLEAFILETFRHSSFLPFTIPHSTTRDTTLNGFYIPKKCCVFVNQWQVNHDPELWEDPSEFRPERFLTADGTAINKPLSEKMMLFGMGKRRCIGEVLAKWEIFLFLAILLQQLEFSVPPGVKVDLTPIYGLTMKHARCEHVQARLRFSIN
Sequence of Lysosomal acid glucosylceramidase (Homo sapiens) (P04062 whole entry, looked up): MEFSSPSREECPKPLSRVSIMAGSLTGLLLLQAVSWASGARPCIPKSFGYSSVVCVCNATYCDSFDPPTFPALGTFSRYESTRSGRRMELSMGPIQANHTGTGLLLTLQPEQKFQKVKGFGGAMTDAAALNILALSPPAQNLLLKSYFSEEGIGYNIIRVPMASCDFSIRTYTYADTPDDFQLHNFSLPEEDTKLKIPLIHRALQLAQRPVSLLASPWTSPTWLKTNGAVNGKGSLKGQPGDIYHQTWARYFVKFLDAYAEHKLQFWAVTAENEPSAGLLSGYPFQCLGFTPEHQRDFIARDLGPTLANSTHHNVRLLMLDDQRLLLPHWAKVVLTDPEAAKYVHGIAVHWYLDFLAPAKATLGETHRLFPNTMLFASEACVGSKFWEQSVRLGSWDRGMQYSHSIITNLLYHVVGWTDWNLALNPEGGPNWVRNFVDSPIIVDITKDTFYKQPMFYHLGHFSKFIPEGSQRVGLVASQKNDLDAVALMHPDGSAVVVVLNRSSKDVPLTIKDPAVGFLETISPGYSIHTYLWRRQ
Sequence of Rap guanine nucleotide exchange factor 4 (Homo sapiens) (Q8WZA2 whole entry, looked up): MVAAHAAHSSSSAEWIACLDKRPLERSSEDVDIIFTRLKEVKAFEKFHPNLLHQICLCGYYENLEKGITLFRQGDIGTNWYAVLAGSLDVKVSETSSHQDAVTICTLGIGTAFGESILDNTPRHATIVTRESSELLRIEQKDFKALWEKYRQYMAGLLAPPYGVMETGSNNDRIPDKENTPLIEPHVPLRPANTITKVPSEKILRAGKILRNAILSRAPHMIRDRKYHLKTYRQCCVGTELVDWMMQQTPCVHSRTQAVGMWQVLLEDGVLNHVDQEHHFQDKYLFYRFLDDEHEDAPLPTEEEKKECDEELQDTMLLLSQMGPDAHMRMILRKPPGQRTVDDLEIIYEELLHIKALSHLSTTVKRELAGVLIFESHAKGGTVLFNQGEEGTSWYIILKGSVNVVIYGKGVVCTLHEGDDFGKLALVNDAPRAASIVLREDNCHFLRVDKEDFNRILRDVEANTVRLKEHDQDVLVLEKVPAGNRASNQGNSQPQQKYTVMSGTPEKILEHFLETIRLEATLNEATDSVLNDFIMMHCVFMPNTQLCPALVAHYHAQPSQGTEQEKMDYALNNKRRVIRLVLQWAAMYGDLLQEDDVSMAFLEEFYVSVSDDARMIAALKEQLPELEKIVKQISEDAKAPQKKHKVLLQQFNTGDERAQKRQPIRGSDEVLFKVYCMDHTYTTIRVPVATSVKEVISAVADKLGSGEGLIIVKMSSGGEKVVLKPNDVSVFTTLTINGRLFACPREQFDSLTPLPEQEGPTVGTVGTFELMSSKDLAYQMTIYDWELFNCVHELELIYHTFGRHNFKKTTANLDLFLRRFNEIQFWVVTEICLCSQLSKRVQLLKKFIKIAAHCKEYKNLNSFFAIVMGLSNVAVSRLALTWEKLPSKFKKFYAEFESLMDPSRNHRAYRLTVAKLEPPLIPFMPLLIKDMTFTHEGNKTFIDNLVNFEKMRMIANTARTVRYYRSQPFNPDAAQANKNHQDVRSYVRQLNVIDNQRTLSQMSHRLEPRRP

As to `O=c1c(-c2ccc(F)cc2)nc2cnc(Oc3cccc(Cl)c3)nc2n1C1CC1`, the Potency in experiment [1] is > 11.4 µM (inactive); in experiment [3], 0.316 µM (active); in experiment [6], > 9.22 µM (inactive); in experiment [7], > 46 µM (inactive). In addition, the activity change, negative = inhibition in [2] was 25.5% (inactive); in experiment [4], 16.4% (inactive); in experiment [10], 0.37% (inactive). Moreover, the activity, negative = inhibition in experiment [5] was -8.35% (inactive). For the same molecule, in experiment [8], the molecule was called inactive. Moreover, the Potency entry in [9], in experiment [11], in [12], in [13], in experiment [14] and in experiment [15] was “inactive” throughout. Moreover, the results for the max response in experiment [10] (setting [21]) and in experiment [10] (setting [22]) were -8.94% and -12.9%, respectively.
Take `Cc1nc2cnc(N3CCOCC3)nc2n(C)c1=O`: the Potency in [1] was > 11.4 µM (inactive); in [3], 6.31 µM (active); in experiment [6] it was > 9.22 µM (inactive); in experiment [7], > 46 µM (inactive). In addition, the activity change, negative = inhibition was -9.18% (inactive) in experiment [2], 3.85% (inactive) in [4] and 4.73% (inactive) in experiment [10]. Further, the activity, negative = inhibition in experiment [5] is -2.49% (inactive). For the same molecule, in [8], the outcome was inactive. Further, the Potency entry in [9], in experiment [11], in experiment [12], in [13], in experiment [14] and in experiment [15] was “inactive” throughout. Besides, the max response in experiment [10] (setting [21]) was determined as 11.2%; in experiment [10] (setting [22]), 13.5%.
As for `O=C(c1cccc(F)c1)N1CCC2(CCN(Cc3cc(C(F)(F)F)cc(C(F)(F)F)c3)CC2)CC1`, the Potency is > 11.4 µM (inactive) in [1] and 39.3 µM (active) in [19]. The Potency result in experiment [3], in [9], in experiment [16] and in [15] was “inactive” in each case. Further, the activity, negative = inhibition in experiment [5] is 9.15% (inactive). Moreover, the result in experiment [8], in experiment [17] and in experiment [18] was inactive. For the same molecule, in experiment [10], the activity change, negative = inhibition was 1.43% (inactive). Besides, the values for the max response in experiment [10] (setting [21]) and in experiment [10] (setting [22]) were 10.5% and 12.9%, respectively.
As to `N#CCCn1c(=O)c(-c2ccc(Cl)cc2)nc2cnc(Oc3ccccc3)nc21`, the Potency was > 11.4 µM (inactive) in experiment [1], 0.501 µM (active) in experiment [3], > 9.22 µM (inactive) in experiment [6] and > 46 µM (inactive) in [7]. For the same molecule, the activity change, negative = inhibition in experiment [2] was -26.3% (inactive); in experiment [4] it was -9.95% (inactive); in [10] it was 4.78% (inactive). For the same molecule, in experiment [5], the activity, negative = inhibition is -6.74% (inactive). For the same molecule, the molecule was called inactive in experiment [8]. Besides, the Potency entry in [9], in [11], in experiment [12], in [13], in experiment [14] and in experiment [15] was “inactive” throughout. For the same molecule, the values for the max response in [10] (setting [21]) and in experiment [10] (setting [22]) were 19.6% and 24.2%, respectively.
`COc1ccccc1CNc1ccnc(-c2ccc3c(c2)OCO3)n1`: the activity change, negative = inhibition in [2] was -17.7% (inactive); in [4], -13.2% (inactive); in [10], 9.28% (inactive). Besides, the activity, negative = inhibition in experiment [5] was -21.3% (inactive). For the same molecule, the values for the Potency in experiment [6], in experiment [7] and in [19] were > 46 µM (inactive), > 46 µM (inactive) and 17.5 µM (active), respectively. The call in [8], in experiment [17] and in [18] was inactive. In addition, the Potency entry in experiment [20] and in experiment [15] was “inactive” each time. The max response was -12.3% in experiment [10] (setting [21]) and -4.95% in [10] (setting [22]).

These data come from PubChem BioAssay (NCATS).
